The source of these data is PubChem BioAssay.

Unmarked numbers belong to inactive results.

The nature of the assay: A549 lung cancer cell viability effects, profiling panel, resazurin fluorescence, 24 h, PK04 Diversity Set (AID 1171). Further: test concentration not given here. The following applies: higher = more signal, called active from +8 up or from −8 down. For orientation: Alamar Blue is a resazurin reagent that responds to reducing activity.
Consider `COc1ccc([Si](C)(C)[C@@H]2[C@@H](CCn3cc([C@H](O)c4ccccc4)nn3)O[C@]3(C(=O)N(c4ccccc4)c4ccccc43)[C@H]2C)cc1`, for which the z-score is -2.3.
The value for `CCN(CC)c1ccc(N2CC=CC34O[C@@H]5C=CCCOC(=O)C5[C@H]3C(=O)N(CCO)[C@@H]4C2=O)cc1` (stereo partly specified) was -0.0198; that for `COc1ccc([Si](C)(C)[C@H]2[C@H](CCO)O[C@@]3(C(=O)N(Cc4ccc(N5C(=O)c6ccccc6Oc6ccccc65)cc4)c4ccccc43)[C@@H]2C)cc1` was -2.45; that for `CC(C)CNC(=O)[C@@]1(C)c2ccccc2C(=O)N(Cc2cc(C(F)(F)F)cc(C(F)(F)F)c2)[C@H]1c1ccc(CO)cc1` was -0.428.
In the case of `[N-]=[N+]=NC[C@H](Cc1ccccc1)NC(=O)c1ccccc1` it was 1.19; in that of `CN(C)C(=O)[C@]1(CCS(=O)(=O)c2ccccc2)N=C(c2ccc(OCCCO)cc2)O[C@@H]1c1ccccc1`, -0.482; in that of `O=C(CS)NCCCCCNC(=O)[C@@H]1C[C@@H]2C(=O)N[C@@H](Cc3ccccc3)C(=O)N2[C@@H]1c1cccc(OCCO)c1`, -0.488.
The value for `CN1C(=O)C2C=CC(C(O)c3ccc(F)cc3)N(NC(=O)OC(C)(C)C)C2C1=O` (stereo unspecified) was -1.18; that for `[N-]=[N+]=NCc1ccccc1[C@@H]1OC(c2ccc(OCCCO)cc2)=N[C@]1(Cc1ccccc1)C(=O)NCCN1CCOCC1` was 1.26.
In the case of `[N-]=[N+]=Nc1ccccc1[C@@H]1OC(c2ccc(OCCCO)cc2)=N[C@]1(Cc1ccccc1)C(=O)NCc1ccccc1`, the z-score was -1.48.
Regarding `CO[C@H]1O[C@H](CO)[C@@H](OC(=O)Nc2ccc(C#N)cc2)[C@@H]2OC(=O)[C@H](Cc3cccc(Br)c3)C/C=C/C[C@@H](Cc3cccc(Br)c3)C(=O)O[C@@H]12`, the z-score was -2.28.
In the case of `CC(C)C[C@@H]1NC(=O)[C@@]23C(=O)N[C@@H](Cc4ccccc4)C2[C@H](C)[C@@]2(C)O[C@H]2C3/C=C/C/C=C\CNC(=O)[C@@H](C)NC1=O` (stereo partly specified) it was 1.16.
The value for `COCCOC(=O)N1C(=O)[C@@]2(c3cc(C#CCC(C(=O)OC)C(=O)OC)ccc31)[C@H](c1ccc(O)cc1)N1[C@H](c3ccccc3)[C@H](c3ccccc3)OC(=O)[C@H]1[C@@H]2C(=O)NC[C@H](O)c1ccccc1` was 0.691; that for `C=CCC(OC(C)=O)[C@@H]1[C@@H](N(Cc2ccc(-c3cccc(C(F)(F)F)c3)o2)C(=O)c2ccc(C)cc2)c2cc(OCCCO)ccc2N1C(=O)Cc1ccc(OC)cc1` (stereo partly specified) was 1.25; that for `CCCCC(=O)N(CCN1CCOCC1)[C@@H]1CC(C(=O)NCCO)=C[C@H](Oc2c(I)cc(CO)cc2OC)[C@H]1O` was -0.0043.
In the case of `O=C1NC(=O)C2C1C=CC(C(O)c1ccccn1)N2Nc1ccc(Cl)cc1Cl` (stereo unspecified) it was -0.572; in that of `C=CCC(OC(C)=O)[C@@H]1[C@@H](N(Cc2ccc(-c3cccc(C(F)(F)F)c3)o2)C(=O)Cc2ccc(OC)cc2)c2cc(OCCCO)ccc2N1C(=O)Cc1ccc2ccccc2c1` (stereo partly specified), -0.674; in that of `C=C[C@@H](C)[C@H](O)c1ccc(OCCO)cc1`, -0.0272.
Turning to `O=C1O[C@H](c2ccccc2)[C@H](c2ccccc2)N2[C@H]1[C@@H](C(=O)N1CCCCCCC1)[C@]1(C(=O)Nc3ccc(C#CC4(O)CCCCCC4)cc31)[C@H]2c1ccccc1OCCO`, the z-score is -0.152.
The value for `O=C1O[C@H](c2ccccc2)[C@H](c2ccccc2)N2[C@H]1[C@@H](C(=O)N1CCCCCCC1)[C@]1(C(=O)Nc3ccc(C#CC4(O)CCCCCC4)cc31)[C@H]2c1ccc(O)cc1` was 0.0109.
The value for `COCCOC(=O)N1C(=O)[C@@]2(c3ccccc31)[C@H](c1ccc(OCCO)cc1)N1[C@H](c3ccccc3)[C@H](c3ccccc3)OC(=O)[C@H]1[C@@H]2C(=O)N1CCCCCCC1` was 0.0556; that for `CC(=O)NCCCC[C@@H]1NC(=O)[C@@H]2C[C@H](C(=O)NCCCCCCN)[C@H](c3cccc(OCCO)c3)N2C1=O` was -0.358.
In the case of `[N-]=[N+]=Nc1ccccc1C[C@]1(C(=O)O)N=C(c2ccc(OCCCO)cc2)O[C@H]1c1ccccc1N=[N+]=[N-]` it was -0.371; in that of `CCN(CC)c1ccc(N2CC=CC34O[C@@H]5/C=C\CCC(C)OC(=O)C5[C@H]3C(=O)N(C(C)CO)[C@@H]4C2=O)cc1` (stereo partly specified), -0.0052.
For `O=C(O)[C@H]1C[C@H]2C(=O)N[C@@H](Cc3ccccc3)C(=O)N2[C@H]1c1cccc(OCCO)c1`, the z-score is 0.75.
Regarding `CCCCCCCCCCC(O)C1C=CC2C(=O)N(C)C(=O)C2N1Nc1cc(OC)c(OC)c(OC)c1` (stereo unspecified), the z-score is -1.38.
In the case of `C=CCN1C(=O)[C@]2(O[C@H](CCO)[C@@H]([Si](C)(C)c3ccc(OC)cc3)[C@@H]2C)c2cc(N3C(=O)COc4ccccc43)ccc21` it was -5.62; in that of `CCOC(=O)C1=CCC(c2ccccc2)N(S(=O)(=O)c2ccc([N+](=O)[O-])cc2)C1` (stereo unspecified), 0.217.
For the compound `CCOC(=O)C1=C[C@@H](c2ccccc2)N(S(=O)(=O)c2ccc(C)cc2)[C@H]1c1ccccc1`, the z-score was 0.537.
With `C=CCNC(=O)[C@@H]1[C@H]2C(=O)O[C@H](c3ccccc3)[C@H](c3ccccc3)N2[C@H](c2ccc(O)cc2)[C@@]12C(=O)Nc1ccc(C#CCC(C(=O)OC)C(=O)OC)cc12`, the z-score is -0.395.
For `C=C[C@@H](C)[C@@H](OC(=O)Nc1ccc(SC)cc1)c1ccc(OCCO)cc1`, the z-score is 0.491.
The value for `COc1cc(NN2C(C(O)c3cc(OC)c(OC)c(OC)c3)C=CC3C(=O)N(c4ccccc4)C(=O)C32)cc(OC)c1OC` (stereo unspecified) was -1.11.
In the case of `COc1ccc([Si](C)(C)[C@@H]2[C@@H](CC(=O)N3Cc4ccccc4C[C@H]3CO)O[C@]3(C(=O)N(Cc4ccc(N5CCC5=O)cc4)c4ccccc43)[C@H]2C)cc1` it was -0.61.
The value for `CN(C)C(=O)[C@@]1(CCC(=O)OC(C)(C)C)N=C(c2ccc(OCCCO)cc2)O[C@H]1c1ccccc1CN=[N+]=[N-]` was 1.19; that for `CCOC(=O)C[C@H]1[C@H](OC(=O)c2ccccc2-c2ccccc2)[C@@H](NC(=O)c2ccccc2)c2cc(OCCCO)ccc2N1C(=O)c1ccccc1` was -0.336; that for `CN(C)CCCC[C@@H]1NC(=O)[C@@H]2C[C@H](C(=O)O)[C@H](c3cccc(OCCO)c3)N2C1=O` was 0.593.
